Laboratory results published in PubChem BioAssay AID1946 (Johns Hopkins Ion Channel Center, 2009).
The campaign covered roughly 2,400 compounds. About 180 (7.5%) were called active.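 How the source made its calls: active means readout below zero, meaning a drop past 3 SD under the dofetilide-free negative control mean; inactive means the rest.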 Many of the other results were omitted from the sample, so actives are more common in it than they were.

What follows are molecules tested against Potassium voltage-gated channel subfamily KQT member 2 (Rattus norvegicus) (UniProt O88943) (assay: KCNQ2 blockade in CHO cells – cell-based, FluxOR thallium flux, counter-screen for hERG block protector project, confirmation (AID 1946)). Details: FluxOR thallium flux fluorescence, at 10 µM, active compounds read low, zero marks the 3-SD hit cutoff.
Sequence of Potassium voltage-gated channel subfamily KQT member 2 (Rattus norvegicus) (O88943 whole entry, looked up): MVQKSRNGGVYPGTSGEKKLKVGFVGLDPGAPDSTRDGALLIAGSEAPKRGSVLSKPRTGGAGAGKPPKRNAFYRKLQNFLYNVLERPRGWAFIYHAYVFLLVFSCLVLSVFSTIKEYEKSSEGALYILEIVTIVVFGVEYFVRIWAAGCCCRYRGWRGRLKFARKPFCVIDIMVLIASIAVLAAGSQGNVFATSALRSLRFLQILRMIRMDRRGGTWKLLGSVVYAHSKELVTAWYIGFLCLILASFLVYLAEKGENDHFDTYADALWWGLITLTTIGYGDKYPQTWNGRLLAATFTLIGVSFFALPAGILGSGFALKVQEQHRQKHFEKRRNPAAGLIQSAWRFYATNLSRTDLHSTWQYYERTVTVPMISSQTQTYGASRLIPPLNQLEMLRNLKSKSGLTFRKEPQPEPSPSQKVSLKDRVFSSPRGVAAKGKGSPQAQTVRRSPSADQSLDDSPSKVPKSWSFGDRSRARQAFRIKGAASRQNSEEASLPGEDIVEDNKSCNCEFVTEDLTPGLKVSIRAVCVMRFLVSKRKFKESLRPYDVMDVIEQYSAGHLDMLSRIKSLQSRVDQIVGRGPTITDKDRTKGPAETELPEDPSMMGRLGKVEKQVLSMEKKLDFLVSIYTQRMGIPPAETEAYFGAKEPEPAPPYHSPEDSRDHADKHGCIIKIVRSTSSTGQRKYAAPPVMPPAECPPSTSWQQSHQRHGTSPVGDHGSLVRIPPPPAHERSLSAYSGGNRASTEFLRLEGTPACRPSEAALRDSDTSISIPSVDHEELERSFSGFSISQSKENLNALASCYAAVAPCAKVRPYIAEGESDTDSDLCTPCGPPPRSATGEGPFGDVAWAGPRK
With COc1ccc(S(=O)(=O)Nc2cccnc2)cc1 the activity change vs negative control was -2.7% (active). For Cc1cc(C)c2nc(NC(=O)C3CCCO3)sc2c1 (centres undefined), the activity change vs negative control was -2.4% (active). For CCCOc1ccc(C(=O)NNC(=S)NC(=O)c2ccco2)cc1, the activity change vs negative control was -4.6% (active). Cc1ccc(CNC(=O)C2=CCN(S(=O)(=O)c3ccc(C)cc3)CC2)cc1 was tested, and the activity change vs negative control was 6.4% (inactive). CCOC(=O)c1sc2nc(C)nc(SCC(=O)N(C)C3CCS(=O)(=O)C3)c2c1C (centres undefined) was tested, and the activity change vs negative control was 20.9% (inactive). For Cc1ccc(NC(=O)CCc2nc3sc4c(c3c(=O)[nH]2)CCCC4)c(Br)c1, the activity change vs negative control was -0.3% (active). With O=C(COc1ccccc1Cl)NC(=S)Nc1ccccc1N1CCCC1 the activity change vs negative control was 6.2% (inactive). With Cc1ccc(C(=O)NC(=S)N(C)C2CCCCC2)cc1 the activity change vs negative control was 27.3% (inactive). For CCC(C)c1ccccc1NC(=S)NC(=O)c1ccco1 (centres undefined), the activity change vs negative control was 82% (inactive). With COc1cccc(C(=O)NNC(=O)C(=O)Nc2ccc(C)c(Cl)c2)c1 the activity change vs negative control was 98.2% (inactive). COC(=O)CCn1[nH]c(=O)c2ccccc2c1=O was tested, and the activity change vs negative control was 15.6% (inactive). With O=C1NC(=O)/C(=C/c2cc3c(cc2Br)OCO3)S1 the activity change vs negative control was -0.8% (active). For COc1ccccc1Nc1nnc(SCC(=O)Nc2nc(-c3ccc(F)cc3)cs2)s1, the activity change vs negative control was 9.1% (inactive). For CC(C)Oc1cccc(C(=O)N2CCCC2)c1, the activity change vs negative control was 9.7% (inactive). In the case of COc1ccc(OC)c(S(=O)(=O)Nc2ccc(O)c3ccccc23)c1, the activity change vs negative control was 1.4% (inactive). With O=C(NNc1nc2c(F)cccc2s1)c1cc(=O)c2ccccc2o1 the activity change vs negative control was 4.5% (inactive). With CC(=O)OCC1O[C@@H](O[C@@H]2C[C@H]3C(C)(C)[C@H](OC(C)=O)CC[C@]3(C)[C@H]3CC[C@]45C[C@]4(CC[C@H]5[C@@H](C)C[C@@H](O)[C@H](O)C(C)(C)O)[C@@]32C)[C@H](O)[C@@H](O)[C@@H]1O (some centres undefined) the activity change vs negative control was 32.4% (inactive). For CCCCCC/C(C)=C1/SC(=S)NC1=O, the activity change vs negative control was 94.1% (inactive). With CC(Oc1ccc(Br)cc1Br)C(=O)Nc1cccnc1 (centres undefined) the activity change vs negative control was 7.4% (inactive). With CN(C)Cc1c(C(=O)N/N=C/c2ccccc2OCc2c(F)cccc2Cl)nnn1-c1nonc1N the activity change vs negative control was -0.5% (active). With N/C(=N\OS(=O)(=O)c1cccc([N+](=O)[O-])c1)c1ccncc1 the activity change vs negative control was 29.1% (inactive). In the case of O=C1C=C(Nc2cccc3cccnc23)c2ccccc2C1=O, the activity change vs negative control was 14.9% (inactive). CCOC(=O)c1c(-c2ccccc2)csc1NC(=S)NC was tested, and the activity change vs negative control was 42% (inactive). In the case of Cc1cc(OCc2ccc(C(=O)Nc3ccc(C(=O)O)cc3)o2)ccc1Cl, the activity change vs negative control was 5.6% (inactive). In the case of O=C(CSc1nnc(-c2ccncc2)o1)c1cccc([N+](=O)[O-])c1, the activity change vs negative control was -7.8% (active). In the case of Cc1ccc2nsnc2c1S(=O)(=O)Nc1cccc2nsnc12, the activity change vs negative control was 27.1% (inactive). In the case of CC(=O)c1cccc(NC(=O)NCc2cccs2)c1, the activity change vs negative control was 8.1% (inactive). O=C(NC(=S)N1CCCc2ccccc21)c1ccccc1 was tested, and the activity change vs negative control was 21.6% (inactive). With Cc1nn(Cc2ccccc2)c2c1C(c1cccnc1)C(C#N)=C(N)O2 (centres undefined) the activity change vs negative control was 12.9% (inactive). For CCOC(=O)C(=CNc1ccc(OC)cc1[N+](=O)[O-])C(=O)OCC, the activity change vs negative control was 13.9% (inactive). In the case of CC(C)(C)c1ccc(C(=O)CC(=O)c2cc(Cl)ccc2O)cc1, the activity change vs negative control was 9.8% (inactive). With CCOc1ccc(C(=O)N(CN2CCCC2=O)c2ccc(C)cc2)cc1 the activity change vs negative control was 44.8% (inactive). O=C(NC(=S)NCCC1=CCCCC1)c1ccco1 was tested, and the activity change vs negative control was 66.4% (inactive). In the case of CCNC(=O)C/C(C)=N/NC(=O)C(=O)Nc1ccc(CC)cc1, the activity change vs negative control was 26.8% (inactive). For O=C(CSc1nc2ccccc2o1)NCc1n[nH]c(=O)c2ccccc12, the activity change vs negative control was 19.1% (inactive). In the case of COc1cc(/C=C2/OC(=O)c3cc([N+](=O)[O-])ccc32)cc(OC)c1OC, the activity change vs negative control was -0.9% (active). With COc1ccc(-n2nc(C)cc2Nc2ccccc2C(=O)O)cc1 the activity change vs negative control was 43.7% (inactive). For Cc1ccc(C(C(=O)NC(C)(C)C)N(Cc2cccnc2)C(=O)C(=O)NC2CCCCC2)o1 (centres undefined), the activity change vs negative control was 14.9% (inactive). With CN1N=C(C(=O)N2CCc3c([nH]c4ccccc34)C2c2c(F)cccc2Cl)CCC1=O (centres undefined) the activity change vs negative control was 0.6% (inactive). For CCOC(=O)c1nnn(CC(=O)Nc2cccc(F)c2)c1C(=O)OCC, the activity change vs negative control was 14.1% (inactive). In the case of NC(=O)C1CCN(C(=O)c2cc3c(s2)CCCC3)CC1, the activity change vs negative control was 41.4% (inactive). Cc1ccc(NC(=O)CN2C(=O)S/C(=C\c3ccc(-c4cccc(C(=O)O)c4C)o3)C2=O)cc1 was tested, and the activity change vs negative control was -4% (active). In the case of O=C(NC(=S)Nc1ccccc1N1CCCCC1)c1cccs1, the activity change vs negative control was 0% (active). In the case of Cc1ccc(C(=O)NNC(=S)NC(=O)c2ccc(Cl)cc2)cc1, the activity change vs negative control was 0.8% (inactive). In the case of CCC(C)N(C(=O)CSc1nnc(NC(C)C)s1)C1CCS(=O)(=O)C1 (centres undefined), the activity change vs negative control was -0.9% (active). CCn1c(=S)[nH]c2sc3c(c2c1=O)CCCCC3 was tested, and the activity change vs negative control was 126% (inactive). In the case of Cc1ccc(S(=O)(=O)N(C)C)cc1NC(=S)NC(C)CCCC(C)C (centres undefined), the activity change vs negative control was -2.5% (active). C[n+]1ccccc1/C=C/c1ccc(C#N)cc1 was tested, and the activity change vs negative control was 17.3% (inactive). CCOc1ccc(NC(=S)NC(=O)c2ccco2)cc1 was tested, and the activity change vs negative control was 37.5% (inactive). In the case of C=CCN(CC=C)C(=S)NC(=O)Cc1cccc2ccccc12, the activity change vs negative control was 25.1% (inactive). For Cc1cccc(OCC(=O)NC(=S)N2CCCc3ccccc32)c1, the activity change vs negative control was -0.9% (active). With Cc1cc(C)cc(NC(=O)CSc2nnc(CN3CCOCC3)n2C)c1 the activity change vs negative control was 48.6% (inactive). Cc1ccc(S(=O)(=O)Nc2ccc(O)c3ccccc23)c(C)c1 was tested, and the activity change vs negative control was -3.3% (active). For S=c1[nH]c(-c2ccccc2)cs1, the activity change vs negative control was 85.5% (inactive). Cc1cccc(NC(=S)NC(=O)c2ccco2)c1C was tested, and the activity change vs negative control was 77.7% (inactive). In the case of COc1ccccc1C(=O)NNC(=O)C(=O)NCc1ccccc1, the activity change vs negative control was 41.8% (inactive). With CCN(CC)C(=S)NC(=O)c1ccc(Cl)cc1Cl the activity change vs negative control was 32% (inactive). For S=c1nn[nH]n1C12CC3CC(CC(C3)C1)C2, the activity change vs negative control was 36.2% (inactive). With c1ccc(-c2ccnc3nc(N4CCN(c5ccccc5)CC4)nn23)cc1 the activity change vs negative control was -4.9% (active). With COc1cccc(OC)c1C(=O)NC(=S)N1CCN(c2ccc(C(F)(F)F)cc2[N+](=O)[O-])CC1 the activity change vs negative control was -6% (active). Cc1ccccc1OC(=O)n1c(=S)oc2cc(Cl)ccc21 was tested, and the activity change vs negative control was 33.4% (inactive). Cn1ncc2c(NNC(=O)Cc3ccccc3)ncnc21 was tested, and the activity change vs negative control was 15.1% (inactive). With O=C(COc1ccccc1)Nc1ccc(S(=O)(=O)Nc2ccccn2)cc1 the activity change vs negative control was 0.2% (inactive). CCCN(CCC)C(=S)NC(=O)c1ccc(Cl)cc1Cl was tested, and the activity change vs negative control was 78% (inactive). CC(=O)Nc1ccccc1C(=O)C(=O)Nc1ccc(Cl)cc1 was tested, and the activity change vs negative control was 5.3% (inactive). Cc1cc(C)cc(-n2ncc3c2CCCC3NC(=O)c2csnn2)c1 (centres undefined) was tested, and the activity change vs negative control was -0.8% (active). With COc1ccc(C(=O)NNC(=O)CSc2nnc(COc3ccccc3)n2C)cc1 the activity change vs negative control was 6% (inactive). For Cc1ccccc1NC(=O)C(=O)NNC(=O)COc1ccc2ccccc2c1, the activity change vs negative control was 48.1% (inactive). For CC(=O)c1c(N2CCN(Cc3ccccc3)CC2)[nH]c(-c2ccccc2)nc1=S, the activity change vs negative control was 50.5% (inactive). In the case of N#Cc1c(NC(=O)c2cc(-n3cnnc3)ccc2Cl)sc2c1CCCC2, the activity change vs negative control was 13% (inactive). CC(C)n1c(=S)[nH]c2scc(-c3cccs3)c2c1=O was tested, and the activity change vs negative control was 119% (inactive). For C/C(=N\NC(=O)c1cc2ccccc2cc1O)c1ccc(C)o1, the activity change vs negative control was 53.8% (inactive). S=c1[nH]nc(-c2ccco2)n1/N=C/C(Cl)=C/c1ccccc1 was tested, and the activity change vs negative control was 10.3% (inactive). COc1ccc(/C=C/C(=O)Nc2ccccc2C(=O)O)cc1 was tested, and the activity change vs negative control was 27.2% (inactive). For CS(=O)(=O)N(Cc1ccccc1)c1ccc(C(=O)Nc2ccc(C(N)=O)cc2)cc1, the activity change vs negative control was 4.2% (inactive). In the case of Cc1ccc2oc3c(c(=O)c2c1)C(c1cccs1)N(CCCN(C)C)C3=O (centres undefined), the activity change vs negative control was 21.6% (inactive). CSC(=S)N/N=C/c1ccccc1 was tested, and the activity change vs negative control was 71% (inactive). With CC(C)(C)c1cc(-c2n[nH]c(=S)n2-c2ccccc2F)n[nH]1 the activity change vs negative control was 39.3% (inactive). In the case of CC(C)COn1c(=S)[nH]c2ccccc2c1=O, the activity change vs negative control was 34.7% (inactive). In the case of O=C(Nc1cccc(N=Cc2cc(Cl)cc(Br)c2O)c1)c1ccco1, the activity change vs negative control was 53.8% (inactive). Cc1ccccc1Cn1nc(C)c(NC(=O)c2ccccc2)c1C was tested, and the activity change vs negative control was 73% (inactive). O=C(NC(=S)NCc1ccccc1)c1cccs1 was tested, and the activity change vs negative control was 36.9% (inactive). In the case of Cc1ccc(C(=O)N2CCN(c3ccccc3)CC2)cc1S(=O)(=O)N1CCCC1, the activity change vs negative control was 29.7% (inactive). With COC(=O)c1ccc(/C=C/c2ccc3cccc(OC)c3n2)cc1 the activity change vs negative control was -0.2% (active). With O=C(NC(=S)Nc1ccccc1N1CCCC1)c1ccccc1Br the activity change vs negative control was -8.3% (active). In the case of Cc1ccc(Cn2nnc3c(=O)n(CC(=O)N4CCCc5ccccc54)cnc32)cc1, the activity change vs negative control was 13% (inactive). With COc1ccccc1C(=O)NNC(=O)C(=O)Nc1ccc(C)cc1 the activity change vs negative control was 162% (inactive). For COCCn1c(SCC(=O)Nc2cc(C)cc(C)c2)nc2ccccc2c1=O, the activity change vs negative control was 12% (inactive). With Cc1cccc(C(=O)NC(=S)N(C)C2CCCCC2)c1 the activity change vs negative control was 46.3% (inactive). For Cc1ccc(C(=O)CC(=O)c2cccc(F)c2)c(O)c1, the activity change vs negative control was 7.2% (inactive). In the case of COC(=O)CNC(=S)NC(=O)c1ccc(C(C)(C)C)cc1, the activity change vs negative control was 1.6% (inactive). With NC(=O)c1cccc(N=Cc2cc(Cl)cc(Cl)c2O)c1 the activity change vs negative control was 43.3% (inactive). With O=C(Nc1ccc(Oc2cccnc2)cc1)c1cccc([N+](=O)[O-])c1 the activity change vs negative control was 13.8% (inactive). O=C(NC(=S)Nc1ccccn1)c1cc(-c2ccccc2)nc2ccccc12 was tested, and the activity change vs negative control was 19.4% (inactive). For COc1ccccc1-n1cnc2sc(C)c(C)c2c1=O, the activity change vs negative control was 11.8% (inactive). In the case of O=C(NC(=S)N1CCc2ccccc21)c1ccccc1Br, the activity change vs negative control was 126% (inactive). In the case of COc1cc2c(cc1OC)C(c1ccc([N+](=O)[O-])cc1)N(C(C)=O)CC2 (centres undefined), the activity change vs negative control was -4% (active). C=CCNC(=S)Nc1sc2c(c1C(=O)OCC)CC(C)(CC)OC2 (centres undefined) was tested, and the activity change vs negative control was 38.9% (inactive). With CN(CC(=O)Nc1nc2ccccc2s1)S(=O)(=O)c1ccc(Cl)cc1 the activity change vs negative control was -3.4% (active).
